Laboratory results from PubChem BioAssay (Tox21).
Several values for one entry are separate records, joined by “and”; a condition that tells them apart may be missing. Identical values can stand only once. Results filed as inconclusive are left out. Where a call stands in place of a potency, no number is given. A structure can be active in one record and inactive in another. Activity calls are given as the source filed them. Unless noted, calls come from the whole dose curve; as a rule, active = well fitted curve in the direction sought with a large enough effect in the repeat runs; inconclusive = weak or mixed curves; inactive = no such curve, though single readings can be large; an effect the other way counts as inactive or inconclusive.

Experiments:
[1] = biological target: Progesterone receptor (Homo sapiens) (UniProt P06401); test: qHTS assay to identify small molecule agonists of the progesterone receptor (PR) signaling pathway (AID 1346784; calls by dose curve; note: nearly all actives have a fitted effect of over 30% in size)
Chain of Progesterone receptor (Homo sapiens) (P06401 whole entry, looked up): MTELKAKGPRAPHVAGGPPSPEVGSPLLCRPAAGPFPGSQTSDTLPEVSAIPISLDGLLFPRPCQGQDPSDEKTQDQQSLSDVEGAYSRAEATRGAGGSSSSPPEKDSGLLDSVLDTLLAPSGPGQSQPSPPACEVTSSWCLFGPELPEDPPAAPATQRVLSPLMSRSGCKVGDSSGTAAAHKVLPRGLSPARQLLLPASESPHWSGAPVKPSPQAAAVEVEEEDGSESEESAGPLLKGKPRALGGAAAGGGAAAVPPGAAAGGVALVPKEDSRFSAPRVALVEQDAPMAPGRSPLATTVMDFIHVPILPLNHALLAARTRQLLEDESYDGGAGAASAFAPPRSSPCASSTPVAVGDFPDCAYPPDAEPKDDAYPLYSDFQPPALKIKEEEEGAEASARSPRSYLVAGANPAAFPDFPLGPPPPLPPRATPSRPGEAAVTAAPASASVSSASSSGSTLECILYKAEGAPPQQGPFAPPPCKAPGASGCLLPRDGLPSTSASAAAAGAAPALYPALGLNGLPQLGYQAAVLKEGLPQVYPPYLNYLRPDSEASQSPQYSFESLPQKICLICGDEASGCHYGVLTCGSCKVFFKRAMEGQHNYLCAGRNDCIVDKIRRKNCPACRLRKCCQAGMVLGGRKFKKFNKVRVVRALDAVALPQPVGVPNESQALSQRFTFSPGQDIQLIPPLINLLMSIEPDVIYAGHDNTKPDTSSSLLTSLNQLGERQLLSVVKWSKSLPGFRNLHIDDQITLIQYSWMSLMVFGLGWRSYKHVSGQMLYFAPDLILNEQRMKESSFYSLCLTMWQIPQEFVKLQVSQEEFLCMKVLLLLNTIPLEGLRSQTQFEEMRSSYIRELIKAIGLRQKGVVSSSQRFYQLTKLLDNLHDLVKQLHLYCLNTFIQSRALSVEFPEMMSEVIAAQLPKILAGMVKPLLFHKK
Procedure, shortened: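 Beta-lactamase reporter read-out: after 16 hr compound treatment at 37C and a further 2 hr at room temperature with LiveBLAzer B/G FRET substrate, fluorescence was measured in PR-UAS-bla HEK 293T cells grown in 2% charcoal-stripped serum.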

[2] = qHTS assay to identify small molecule antagonists of the progesterone receptor (PR) signaling pathway - cell viability counter screen (AID 1346798); note: nearly all actives have a fitted effect of over 50% in size; note: potency is the fitted concentration of half-maximal effect
Procedure, shortened: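 HEK293T PR-UAS-bla, 2% charcoal-stripped FBS; 4 hr pre-plate; cpd + R5020, 16 h 37C; LiveBLAzer read first; then CellTiter-Glo 30 min RT, luminescence.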

[3] = qHTS assay to identify small molecule agonists of the progesterone receptor (PR) signaling pathway - cell viability counter screen (AID 1346799; calls by dose curve; note: nearly all actives have a fitted effect of over 45% in size)
Procedure, shortened: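 Luminescence from CellTiter-Glo, added after the beta-lactamase FRET read in the same wells, gave cytotoxicity in PR-UAS-bla HEK293T cells treated with compounds for 16 hr at 37C.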

[4] = qHTS assay to identify small molecule antagonists of the TGF-beta/Smad signaling pathway - cell viability counter screen (AID 1346824); note: nearly all actives have a fitted effect of over 50% in size
Procedure, shortened: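 SBE-bla HEK 293T cells, incubated overnight, then compound plus 0.25 ng/mL TGF-beta1 (stock added) for 5 hr at 37 C. Viability was read in the same wells by CellTiter-Glo luminescence after 30 min at room temperature.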

[5] = qHTS assay to identify small molecule agonists of the TGF-beta/Smad signaling pathway - cell viability counter screen (AID 1346829); note: top concentration of the series differs between compounds; nearly all actives have a fitted effect of over 45% in size
Procedure, shortened: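 Luminescence from CellTiter-Glo, read after a 30 min room-temperature incubation, gives cell viability of SBE-bla HEK 293T cells treated 5 hr with compounds at 37 C.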

[6] = qHTS assay to identify small molecule agonists of the TGF-beta/Smad signaling pathway (AID 1346859; active = well fitted activation curve with a large enough effect in the signal ratio in the repeat runs, not every such curve was filed as active; the % refers to the signal ratio; note: series mostly up to about 77 µM)
Procedure, shortened: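 SBE-bla HEK 293T, 4,000 cells/well, plated o/n; cpd in DMSO, 5 hr, 37 C/5% CO2; B/G FRET substrate 2 hr RT; ex 405, em 460/530 nm.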

[7] = biological target: Thyrotropin-releasing hormone receptor (Homo sapiens) (UniProt P34981); test: qHTS assay to identify small molecule antagonists of the thyrotropin-releasing hormone receptor (TRHR) signaling pathway (AID 1346877; active = well fitted inhibition curve with a large enough effect in the repeat runs, not every such curve was filed as active; note: series mostly up to about 51 µM)
Chain of Thyrotropin-releasing hormone receptor (Homo sapiens) (P34981 whole entry, looked up): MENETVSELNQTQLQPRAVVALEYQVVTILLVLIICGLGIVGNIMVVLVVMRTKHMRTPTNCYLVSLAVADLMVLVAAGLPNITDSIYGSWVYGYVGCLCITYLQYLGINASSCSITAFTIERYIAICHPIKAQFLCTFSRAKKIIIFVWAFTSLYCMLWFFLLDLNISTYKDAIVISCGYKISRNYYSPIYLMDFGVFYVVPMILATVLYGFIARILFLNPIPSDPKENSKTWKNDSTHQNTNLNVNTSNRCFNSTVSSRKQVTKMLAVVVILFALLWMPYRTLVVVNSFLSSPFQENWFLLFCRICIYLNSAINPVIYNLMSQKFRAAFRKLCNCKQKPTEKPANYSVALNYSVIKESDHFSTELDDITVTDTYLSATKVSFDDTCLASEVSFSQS
Procedure, shortened: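 HEK293/TRHR cells, 18 h, 37 °C; Ca2+ dye 2 h; cpd 5 min RT; TRH 1 nM final; fluorescence read 3 min, 1 s intervals; 15 concs, triplicate.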

[8] = biological target: Thyrotropin-releasing hormone receptor (Homo sapiens) (UniProt P34981); test: qHTS assay to identify small molecule agonists of the thyrotropin-releasing hormone receptor (TRHR) signaling pathway (AID 1346891; calls by dose curve; note: series mostly up to about 58 µM)
Procedure, shortened: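 Intracellular calcium rise, read as fluorescence every second for 3 min, served as the agonist signal in dye-loaded HEK293 cells expressing TRHR; each compound ran at 15 concentrations in triplicate.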

[9] = Human pregnane X receptor (PXR) small molecule agonists, qHTS cell viability counter screen (AID 1346977); note: nearly all actives have a fitted effect of over 50% in size; note: potency is the fitted concentration of half-maximal effect
Procedure, shortened: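 PXR-Luc HepG2, 2,000 cells/well, 5% charcoal-stripped FBS; 5hr settle; cpd 24hr, 37C/5% CO2; CellTiter-Fluor at 23hr, read 1hr later (fluorescence).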

[10] = Caspase-3/7 induction in HepG2 cells by small molecules, qHTS assay (AID 1346978); note: nearly all actives have a fitted effect of over 15% in size
Procedure, shortened: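 Wild-type HepG2 cells, 2,000/well, settled 5 hr at 37 C and 5% CO2, then compound-treated for 17 hr; caspase-3/7 activity read by luminescent Caspase-Glo 3/7 after 30 min at room temperature.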

[11] = Caspase-3/7 induction in CHO-K1 cells by small molecules, qHTS cell viability counter screen (AID 1346979); note: nearly all actives have a fitted effect of over 35% in size; note: potency is the fitted concentration of half-maximal effect
Procedure, shortened: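 Cells (CHO-K1, wild type) are plated at 1,500 per well and incubated 5hr. Test compounds in DMSO are then pinned in, followed by 16hr at 37C and 5% CO2. Viability is read by CellTiter-Fluor fluorescence after 1hr.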

[12] = Caspase-3/7 induction in CHO-K1 cells by small molecules, qHTS assay (AID 1346980); note: nearly all actives have a fitted effect of over 15% in size
Procedure, shortened: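 Wild-type CHO-K1 cells exposed to compounds for 17hr at 37 C, 5% CO2. Caspase-3/7 activity then measured by Caspase-Glo 3/7 luminescence after 30min at room temperature.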

[13] = Caspase-3/7 induction in HepG2 cells by small molecules, qHTS cell viability counter screen (AID 1346981); note: nearly all actives have a fitted effect of over 30% in size; note: potency is the fitted concentration of half-maximal effect
Procedure, shortened: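 Fluorescence read-out of live-cell protease activity (CellTiter-Fluor) after 1 hr with reagent. This was measured in the same wells as the caspase-3/7 luminescence, on HepG2 cells exposed to DMSO-dissolved compounds for 16 hr at 37 C.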

[14] = biological target: Nuclear receptor subfamily 1 group I member 2 (Homo sapiens) (UniProt O75469); test: Human pregnane X receptor (PXR) small molecule agonists, qHTS assay (AID 1346982); note: nearly all actives have a fitted effect of over 35% in size; note: potency is the fitted concentration of half-maximal effect
Chain of Nuclear receptor subfamily 1 group I member 2 (Homo sapiens) (O75469 whole entry, looked up): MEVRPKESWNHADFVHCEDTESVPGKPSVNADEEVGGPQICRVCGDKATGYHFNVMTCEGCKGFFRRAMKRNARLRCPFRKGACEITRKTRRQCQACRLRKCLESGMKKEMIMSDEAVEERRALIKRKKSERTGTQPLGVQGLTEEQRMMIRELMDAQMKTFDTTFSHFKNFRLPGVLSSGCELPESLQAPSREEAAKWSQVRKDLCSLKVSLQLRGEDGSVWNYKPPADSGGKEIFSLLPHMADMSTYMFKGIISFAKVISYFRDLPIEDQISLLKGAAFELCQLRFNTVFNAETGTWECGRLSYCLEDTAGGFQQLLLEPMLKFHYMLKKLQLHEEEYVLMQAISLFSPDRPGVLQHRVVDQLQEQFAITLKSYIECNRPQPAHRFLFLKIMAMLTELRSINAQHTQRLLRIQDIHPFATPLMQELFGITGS
Procedure, shortened: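 HepG2 PXR-Luc reporter line, 5% charcoal-stripped FBS; 5 hr pre-incubation, compound (DMSO) 24 hr at 37 C/5% CO2; ONE-Glo 30 min RT; luminescence read-out.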

[15] = biological target: Acetylcholinesterase (Homo sapiens) (UniProt P22303); test: Acetylcholinesterase (AChE) small molecule antagonists: colormetric cell-based qHTS assay (AID 1347395; calls by dose curve; note: nearly all actives have a fitted effect of over 30% in size; note: potency is the fitted concentration of half-maximal effect)
Chain of Acetylcholinesterase (Homo sapiens) (P22303 whole entry, looked up): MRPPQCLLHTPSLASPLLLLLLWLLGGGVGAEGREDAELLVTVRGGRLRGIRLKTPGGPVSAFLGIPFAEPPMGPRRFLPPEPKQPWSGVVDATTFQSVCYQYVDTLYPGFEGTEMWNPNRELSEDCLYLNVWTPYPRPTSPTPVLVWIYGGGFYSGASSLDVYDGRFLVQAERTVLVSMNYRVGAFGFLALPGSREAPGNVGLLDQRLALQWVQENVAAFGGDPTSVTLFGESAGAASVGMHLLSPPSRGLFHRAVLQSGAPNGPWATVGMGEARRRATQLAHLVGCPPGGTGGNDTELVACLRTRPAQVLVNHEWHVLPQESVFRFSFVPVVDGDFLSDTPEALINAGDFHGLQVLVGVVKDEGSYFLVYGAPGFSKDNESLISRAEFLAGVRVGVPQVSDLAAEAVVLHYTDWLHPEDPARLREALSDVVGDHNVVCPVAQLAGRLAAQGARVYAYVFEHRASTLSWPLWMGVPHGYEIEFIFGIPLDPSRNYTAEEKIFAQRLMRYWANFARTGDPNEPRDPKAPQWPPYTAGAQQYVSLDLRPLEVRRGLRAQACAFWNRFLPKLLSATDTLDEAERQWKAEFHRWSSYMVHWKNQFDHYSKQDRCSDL
Procedure, shortened: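 Colorimetric read-out: DTNB detects thiocholine released when cellular AChE in SH-SY5Y cells hydrolyses acetylthiocholine. Cells attached overnight, received compound for 30 min at 37 C, then substrate mix for 90 min at 37 C.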

[16] = biological target: Acetylcholinesterase (Homo sapiens) (UniProt P22303); test: Acetylcholinesterase (AChE) small molecule antagonists: enzyme-based qHTS assay (AID 1347397; calls by dose curve; note: nearly all actives have a fitted effect of over 55% in size); details: Potency: AChE enzyme activity inhibition
Procedure, shortened: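 Colorimetric DTNB read-out of thiocholine released from acetylthiocholine by recombinant human AChE (50 mU/mL as dispensed). Compounds were preincubated 30 min at RT before substrate/DTNB addition, with a 10 min RT reaction.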

[17] = biological target: Progesterone receptor (Homo sapiens) (UniProt P06401); test: qHTS assay to identify small molecule antagonists of the progesterone receptor (PR) signaling pathway (AID 1346795; active = well fitted inhibition curve with a large enough effect in the signal ratio in the repeat runs, not every such curve was filed as active; the % refers to the signal ratio; note: potency is the fitted concentration of half-maximal effect)
Procedure, shortened: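 Read-out is fluorescence from the LiveBLAzer B/G FRET substrate, cleaved by a UAS-controlled beta-lactamase in PR-UAS-bla HEK293T cells after 16 hr exposure to compound plus 1 nM promegestone (final), followed by 2 hr at room temperature.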

SMILES | Potency [1] | Potency [2] | Potency [3] | Potency [4] | Potency [5] | outcome [6] | Potency [7] | Potency [8] | Potency [9] | Potency [10] | Potency [11] | Potency [12] | Potency [13] | Potency [14] | Potency [15] | Potency [16] | Potency [17]
COc1nc(C)nc(NC(=O)NS(=O)(=O)c2ccccc2Cl)n1 | inactive | inactive | inactive | inactive | inactive | inactive | inactive | inactive | inactive | inactive | inactive | inactive | inactive | inactive | inactive | inactive | 
CN | inactive | inactive | inactive | inactive | inactive | inactive | inactive | inactive | inactive | inactive | inactive | inactive | inactive |  |  |  | 
CC(C)N(C(=O)CCl)c1ccccc1 | inactive | 61.1 µM (active) and 48.6 µM (active) | inactive |  | inactive | inactive | inactive | inactive | 27.3 µM (active) | inactive | 24.3 µM (active) and 27.3 µM (active) | inactive | 54.5 µM (active) | 48.6 µM (active) and inactive | 63.3 µM (active) | inactive | 
CSC1=N[C@@](C)(c2ccccc2)C(=O)N1Nc1ccccc1 | inactive |  |  |  | inactive | inactive | inactive | inactive |  | inactive | 8.63 µM (active) | inactive |  |  | inactive | inactive | 43.3 µM (active)
CCC(C)Nc1c([N+](=O)[O-])cc(C(C)(C)C)cc1[N+](=O)[O-] (stereo not drawn) | inactive | inactive | inactive | inactive | inactive | inactive | inactive | inactive | inactive | inactive |  |  | inactive | 24.3 µM (active) |  | inactive | 
FC(F)C(F)(F)OCC(Cn1cncn1)c1ccc(Cl)cc1Cl (stereo not drawn) | inactive |  |  |  | inactive | inactive | inactive | inactive |  | inactive | 48.3 µM (active) | inactive |  | 27.1 µM (active) |  | inactive | 19.2 µM (active)
Cc1c([N+](=O)[O-])cc2c(c1[N+](=O)[O-])C(C)(C)CC2(C)C | inactive | inactive |  |  | inactive | inactive | inactive | inactive | inactive | inactive | inactive |  | inactive | 54.5 µM (active) | inactive | inactive | 
COC(=O)c1cc(Oc2ccc(Cl)cc2Cl)ccc1[N+](=O)[O-] | inactive |  |  | inactive | inactive | inactive |  |  | inactive | inactive |  | inactive | inactive | 54.5 µM (active) |  | inactive | 15.4 µM (active)
